The record followed here is PubChem BioAssay (NCATS).

Test [1] addresses Cytochrome P450 3A4 (Homo sapiens) (UniProt P08684). In words: qHTS Assay for Inhibitors and Substrates of Cytochrome P450 3A4 (AID 884). Also: % is scaled to controls: 0 for no effect and ±100 for the full control effect; nearly all actives have a fitted effect of over 50% in size. A digest of the protocol: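 20 nM human CYP3A4 with 25 uM Luciferin-PPXE (at KM) in 200 mM KPO4, preincubated 10 min with compound; NADPH regeneration started a 60 min RT reaction. Luciferin detected by luminescence, normalized to 57 uM ketoconazole as full inhibition.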
(In general: qHTS replaces the single test concentration by a dilution series.)

A short description of test [2]: Confirmation and Secondary Assay for Modulators of Hemoglobin Beta Chain Splicing at IVS2 705 locus (AID 930).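 Also: HeLa cells stably expressing the EGFP-705 splicing reporter; GFP fluorescence per well restored by corrected splicing of the IVS2-705 intron in EGFP; % of control where 0% means no effect.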 An outline of the steps: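 Per-well GFP, captured at 1 x 8 µm resolution with 488 nm excitation, served as the read-out for HeLa EGFP-705 cells incubated 2 days with test compound versus DMSO.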
Test [3] in a line: qHTS Assay for Lipid Storage Modulators (AID 1519; calls by dose curve; as to activity change, negative = inhibition: % is scaled to controls: 0 for no effect and ±100 for the full control effect). The settings on record: Drosophila S3 cells, BODIPY lipid droplet/cell ratio, laser cytometry, cells loaded with oleic acid; for activity change, negative = inhibition: at 57.5 µM (top of the series). A digest of the protocol: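 Cells seeded at 5,000 per well were treated with compounds over a concentration series and loaded with oleic acid (400 uM, as added). Lipid droplet fluorescence (488 nm excitation, 500-530 nm channel) was read by laser-scanning cytometry and normalized to 20 uM Triacsin C.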

Test [4] addresses Luciferin 4-monooxygenase (Photinus pyralis) (UniProt P08659). In words: Biochemical firefly luciferase enzyme assay for NPC (AID 624030).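 Also: purified P. pyralis luciferase at 10 nM with luciferin and ATP substrate; 0% = DMSO and -100% = full luciferase inhibition by PTC124 control; nearly all actives have a fitted effect of over 70% in size.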 An outline of the steps:
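Purified P. pyralis luciferase at 10 nM in 50 mM Tris Acetate (final), luminescence read within 5 minutes of enzyme addition to compounds. Activity normalised to PTC124 versus DMSO; concentration-response curves classed by r2, magnitude and activity.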

Test [5] can be described thus: qHTS profiling for inhibitors of Plasmodium falciparum proliferation (AID 504749). Also: potency is read from the fitted curve at half-maximal effect.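 As to activity, negative = inhibition: 0% = DMSO vehicle and full inhibition = artemisinin control.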 As to all read-outs here: nearly all actives have a fitted effect of over 60% in size. The following applies: P. falciparum in erythrocytes, SYBR Green DNA, 72 h; for activity, negative = inhibition: at 28.7 µM (top of the series). A digest of the protocol:
(§1)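 P. falciparum-infected erythrocytes (0.3% parasitemia, 2.5% hematocrit) incubated with compound 72 h at 37 C, 5% CO2. Parasite DNA detected by SYBR Green after lysis, overnight at room temperature; normalised to 0.29 uM artemisinin and DMSO.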

The test system of a further test is ATS189. The test is described as above. The settings on record: P. falciparum in erythrocytes, SYBR Green DNA, 72 h; series mostly up to 28.7 µM. A digest of the protocol: as §1
In a further test the test system is DFO2036. The test is described as above. The following applies: P. falciparum in erythrocytes, SYBR Green DNA, 72 h; series mostly up to 28.7 µM. A digest of the protocol:
as §1

Test [6] in a line: Confirmation and Secondary Assay for Modulators of Hemoglobin Beta Chain Splicing at IVS2 654 locus (AID 910).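 Also: HeLa cells stably carrying EGFP split by mutant beta-globin IVS2-654 intron; % of control where 0% means no effect.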 A digest of the protocol:
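HeLa cells stably expressing EGFP interrupted by β-globin IVS2-654 intron, seeded overnight in Opti-MEM/2% FCS, then treated 2 days at 37 °C. Restored splicing read as total peak GFP intensity per well by laser scanning cytometry (488 nm excitation, 500–520 nm emission); 500 nM antisense PNA as control.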

In test [7] the target is Ubiquitin carboxyl-terminal hydrolase 1 (Homo sapiens) (UniProt O94782). In words: Inhibitors of USP1/UAF1: Pilot qHTS (AID 504865).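 Also: rhodamine fluorescence freed from ubiquitin-rhodamine substrate followed over time; top concentration of the series differs between compounds; % is scaled to controls: 0 for no effect and ±100 for the full control effect; nearly all actives have a fitted effect of over 35% in size.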 An outline of the steps: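 USP1/UAF1 complex (1nM) preincubated with compound 15 min at room temperature, then Ub-Rho substrate (150nM final) added. Fluorescence read kinetically at 480/540 nm, 6 reads every 60 seconds. Buffer: 50mM HEPES pH 7.8, 0.5mM EDTA, 0.1 mg/ml BSA, 1mM TCEP, 0.01% Tween-20.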
Sequence of Ubiquitin carboxyl-terminal hydrolase 1 (Homo sapiens) (O94782 whole entry, looked up): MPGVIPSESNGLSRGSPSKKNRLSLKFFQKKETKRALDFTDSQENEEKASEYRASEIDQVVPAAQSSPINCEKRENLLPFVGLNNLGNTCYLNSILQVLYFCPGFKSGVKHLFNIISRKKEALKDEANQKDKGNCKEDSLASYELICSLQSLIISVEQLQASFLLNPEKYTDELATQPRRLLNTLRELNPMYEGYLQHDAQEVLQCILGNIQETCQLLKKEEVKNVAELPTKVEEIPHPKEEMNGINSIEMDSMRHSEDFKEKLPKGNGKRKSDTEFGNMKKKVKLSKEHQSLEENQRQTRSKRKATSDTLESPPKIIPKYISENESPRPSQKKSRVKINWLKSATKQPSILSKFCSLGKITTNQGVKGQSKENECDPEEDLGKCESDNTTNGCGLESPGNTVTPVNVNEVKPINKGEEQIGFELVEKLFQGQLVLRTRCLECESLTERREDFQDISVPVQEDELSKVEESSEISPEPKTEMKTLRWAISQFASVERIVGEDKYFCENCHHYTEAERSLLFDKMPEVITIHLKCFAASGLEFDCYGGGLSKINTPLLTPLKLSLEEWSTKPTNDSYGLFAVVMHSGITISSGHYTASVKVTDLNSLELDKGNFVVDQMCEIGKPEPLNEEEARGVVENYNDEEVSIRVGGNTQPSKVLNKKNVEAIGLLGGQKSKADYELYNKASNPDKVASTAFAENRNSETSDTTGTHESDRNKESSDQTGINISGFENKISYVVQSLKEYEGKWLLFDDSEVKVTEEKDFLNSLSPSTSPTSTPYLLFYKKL

Test [8] has as its target Peroxisome proliferator-activated receptor alpha (Homo sapiens) (UniProt Q07869). Put plainly: qHTS assay for small molecule agonists of the peroxisome proliferator-activated receptor alpha (PPARalpha) signaling pathway (AID 651778). Also: % of control where 0% means no effect. The settings on record: PathHunter PPARalpha complementation, chemiluminescence, 6 h; stronger effect = higher value. An outline of the steps: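 Enzyme-fragment complementation assay in which ligand-bound PPARalpha translocates and forms an active enzyme that generates chemiluminescence. Cells were plated overnight, exposed to compound for 6 hr at 37 C, and then given detection reagent for 60 min at room temperature.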

A short description of test [9]: qHTS assay for cell viability of HEK293 cells (AID 743288). Also: % is scaled to controls: 0 for no effect and ±100 for the full control effect; nearly all actives have a fitted effect of over 50% in size. The following applies: ATP luminescence (CellTiter-Glo), 18 h; max response: stronger effect = lower value. An outline of the steps:
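Parental HEK293 cells were seeded at 2,000 cells/well, rested at least 5 h at 37 C, then exposed to compounds in DMSO for 18 h at 37 C. Viability was read as ATP-dependent luciferase luminescence after 30 min at room temperature.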

The mark [10] stands for this setting: measured here: cell count channel max response.
Setting [11] is: measured here: lipid channel max response.

Inconclusive results are not listed. Calls of active or inactive are those of the source. Unless noted, calls follow the shape of the dose curve; as a rule, active = well fitted curve in the direction sought with a large enough effect; inconclusive = small, poorly fitted or top-dose-only effect, or another doubt; inactive = no such curve, though single readings can be large; an effect the other way counts as inactive or inconclusive.

Sequence of Luciferin 4-monooxygenase (Photinus pyralis) (P08659 whole entry, looked up): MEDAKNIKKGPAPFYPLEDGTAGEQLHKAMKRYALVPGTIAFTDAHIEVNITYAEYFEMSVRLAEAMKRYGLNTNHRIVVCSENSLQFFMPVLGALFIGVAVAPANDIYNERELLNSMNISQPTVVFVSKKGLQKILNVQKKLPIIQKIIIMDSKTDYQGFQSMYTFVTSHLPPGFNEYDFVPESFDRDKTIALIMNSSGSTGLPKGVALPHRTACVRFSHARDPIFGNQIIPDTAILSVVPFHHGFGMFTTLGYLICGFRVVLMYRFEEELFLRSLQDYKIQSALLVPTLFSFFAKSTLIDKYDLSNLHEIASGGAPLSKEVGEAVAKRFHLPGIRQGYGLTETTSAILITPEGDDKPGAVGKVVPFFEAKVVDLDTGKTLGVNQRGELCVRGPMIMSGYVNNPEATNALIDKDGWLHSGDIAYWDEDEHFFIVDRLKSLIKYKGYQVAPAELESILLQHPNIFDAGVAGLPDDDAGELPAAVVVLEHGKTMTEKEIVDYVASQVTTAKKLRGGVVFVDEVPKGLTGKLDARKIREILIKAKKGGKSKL
Sequence of Cytochrome P450 3A4 (Homo sapiens) (P08684 whole entry, looked up): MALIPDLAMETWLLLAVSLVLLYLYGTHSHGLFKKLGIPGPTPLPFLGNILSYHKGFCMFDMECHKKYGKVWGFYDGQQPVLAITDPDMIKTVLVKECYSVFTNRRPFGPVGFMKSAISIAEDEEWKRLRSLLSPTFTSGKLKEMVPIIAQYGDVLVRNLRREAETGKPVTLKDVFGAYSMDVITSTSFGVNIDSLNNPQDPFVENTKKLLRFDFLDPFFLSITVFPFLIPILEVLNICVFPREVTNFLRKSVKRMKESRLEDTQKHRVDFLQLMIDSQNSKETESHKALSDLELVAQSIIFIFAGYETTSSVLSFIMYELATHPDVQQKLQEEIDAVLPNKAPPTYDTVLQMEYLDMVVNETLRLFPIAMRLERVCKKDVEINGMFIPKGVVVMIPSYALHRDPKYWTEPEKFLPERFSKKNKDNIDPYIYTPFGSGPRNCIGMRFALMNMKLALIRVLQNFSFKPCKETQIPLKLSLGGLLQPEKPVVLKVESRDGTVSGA
Sequence of Peroxisome proliferator-activated receptor alpha (Homo sapiens) (Q07869 whole entry, looked up, the tested form may be a part): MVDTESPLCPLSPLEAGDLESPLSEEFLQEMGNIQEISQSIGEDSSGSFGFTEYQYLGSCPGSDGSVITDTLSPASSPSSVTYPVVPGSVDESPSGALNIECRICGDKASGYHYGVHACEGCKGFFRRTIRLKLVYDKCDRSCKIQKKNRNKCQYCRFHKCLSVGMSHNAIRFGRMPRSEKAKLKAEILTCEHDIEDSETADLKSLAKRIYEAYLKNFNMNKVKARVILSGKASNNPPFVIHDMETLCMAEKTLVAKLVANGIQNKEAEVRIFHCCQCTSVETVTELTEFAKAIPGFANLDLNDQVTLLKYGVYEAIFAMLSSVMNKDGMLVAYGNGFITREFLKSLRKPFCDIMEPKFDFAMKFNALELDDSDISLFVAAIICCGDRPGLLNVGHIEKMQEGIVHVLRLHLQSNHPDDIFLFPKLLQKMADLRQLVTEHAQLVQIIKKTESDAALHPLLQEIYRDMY

In the case of `CCC(C)C1O[C@]2(C=CC1C)CC1CC(C/C=C(\C)[C@H](OC3CC(OC)C(O[C@H]4CC(OC)[C@@H](O)C(C)O4)C(C)O3)[C@@H](C)/C=C/C=C3\COC4C(O)C(C)=C[C@H](C(=O)O1)[C@@]34O)O2` (stereo partly specified), the Potency entry in test [1], in [2] and in test [4] was “inactive” each time. Besides, the activity change, negative = inhibition in test [3] is -5.38% (inactive). The max response is -1.86% in test [3] (setting [10]) and -6.99% in test [3] (setting [11]). The Potency in test [5] (parasite line A) was 4.47 µM (active); in test [5] (parasite line B), 8.91 µM (active); in the test on ATS189, 11.2 µM (active); in the test with DFO2036, 11.2 µM (active).

For the compound `CC([C@H](O)c1ccccc1)N(C)C` (stereo partly specified), the Potency entry (in test [1]; in [6]; in [2]; in [7]; in test [4]; with ATS189) was “inactive” throughout. The Potency result in the test on DFO2036 was “inactive”. In addition, in test [3], the activity change, negative = inhibition was 4.16% (inactive). Also, the values for the max response in test [3] (setting [10]) and in [3] (setting [11]) were 14.6% and 17.5%, respectively. Moreover, the activity, negative = inhibition in test [5] (parasite line A) was 3.7% (inactive); in test [5] (parasite line B), -27.1% (inactive).

As for `CNC(C)[C@@H](O)c1ccccc1` (stereo partly specified), the Potency entry (in test [2]; in test [4]; in the test on ATS189; in the test on DFO2036) was “inactive” each time. In [3], the activity change, negative = inhibition is -6.91% (inactive). Also, the max response in test [3] (setting [10]) came to 19.3%; in test [3] (setting [11]), 12.8%. Besides, the activity, negative = inhibition is -2.9% (inactive) in test [5] (parasite line A) and -5.29% (inactive) in test [5] (parasite line B).

On to `CNC(=O)Oc1cccc2c1OC(C)(C)O2`, for which the Potency result in test [2] and in [7] was “inactive” in each case. Besides, the activity change, negative = inhibition in [3] was 5.39% (inactive). Moreover, the max response in test [3] (setting [10]) was 18%; in [3] (setting [11]) it was 22.8%; in test [8], -1.3% (inactive); in [9], -19.8% (inactive).

On to `CC(C)(O)[C@@H]1C2OC(=O)[C@@H]1[C@]1(O)C[C@H]3O[C@]34C(=O)O[C@H]2[C@]14C`, for which the activity change, negative = inhibition in test [3] was 5.46% (inactive). Further, the max response was determined as 3.27% in [3] (setting [10]) and 5.39% in [3] (setting [11]). Moreover, the Potency entry in test [7] was “inactive”.

With `CN1C2CC(OC(=O)C(CO)c3ccccc3)C[C@@H]1[C@H]1OC21` (stereo partly specified), in test [3], the activity change, negative = inhibition is 7.13% (inactive). Further, the max response in [3] (setting [10]) is 12.9%; in test [3] (setting [11]), 25.6%. Besides, the Potency result in [7] is “inactive”.
